In ChEMBL document CHEMBL4513216, “Probing the Open Global Health Chemical Diversity Library for Multistage-Active Starting Points for Next-Generation Antimalarials” (ACS Infect Dis, 2020):
Hit rate of the full screen: of about 68,000 compounds, about 2,700 (4%) showed an effect of 50% or more. This excerpt belongs to a sample that is enriched for strong results.

System: Plasmodium berghei
Assay: Screen against P. berghei liver stage (PbLuc), transformed with Luciferase, at 2uM
Type: functional, HepG2
Conditions: tested at 2 uM

SMILES	INHIBITION [%]
CCOCC1CN(Cc2ccoc2)Cc2nn(C)cc21 (stereo not given)	-55.93
O=C(CNC(=O)Nc1c(F)cccc1Oc1ccccc1)NC1CC1	-40.7
CC(C)OCc1ccccc1CNC(=O)C(C)(C)C	-26.08
Cc1cc(C)n2ncc(CN3C[C@@H](O)[C@H](Oc4ccccc4)C3)c2n1	-0.44
CN(CCc1ccccn1)Cc1nccn1Cc1ccccc1	-9.98
Cc1cc(-c2cc(S(=O)(=O)N3C[C@H](C4CC4)[C@@H](N)C3)c(C)s2)on1	14.95
O=C(C1CC1)N1CCN(C(=O)CSc2ccccn2)[C@H]2CS(=O)(=O)C[C@H]21	-32.88
CCn1c(C)nnc1SCCNC(=O)c1cnc(C(C)(C)C)nc1O	3.86
CNC(=O)c1nc(COc2ccc3c(c2)OCO3)no1	-15.12
COc1ncc(C2(O)CCN(Cc3cc(F)ccc3F)CC2)c(OC)n1	-48.87
Cc1nn(C)c2cn(C(C)C(=O)NCc3ccncc3)nc12 (stereo not given)	22.13
Cn1cc(C2COC3(CCN(C(=O)Cc4ccccc4)CC3)C2)cn1 (stereo not given)	2.27
CC(C)(C)c1noc(CCCC(=O)N2CCNC(=O)C2)n1	-31.79
OC1(Cn2ccc3ncccc32)CCN(Cc2cccnc2)CC1	53.24
CCCc1nnc(NC(=O)N2CCCC2c2ccncc2)s1 (stereo not given)	-24.78
CCc1ccsc1C(=O)N1CCN(CC(C)O)CC1 (stereo not given)	-10.66
COCCN1C(=O)c2ccc(C(=O)NCCc3c[nH]cn3)cc2C1=O	34.59
COc1ccc(CC(=O)N2CCC(c3nnc4n3CCC4)CC2)cc1F	-25.23
Cc1ccc(CN2CCOC3(CCCN(c4cccc(F)c4)C3)C2)o1 (stereo not given)	22.15
CC(C)NC(=O)C1CCc2nnc(C(C)(C)C)n21 (stereo not given)	12.84
Cc1ccc2nc(CN3CCCC3c3cccnc3)cc(O)c2c1 (stereo not given)	50.59
Cc1nn2cc(CCNC(=O)c3cc(C(C)C)no3)nc2s1	11.9

SMILES	INHIBITION [%]
CC(C)(C)CC(=O)NCCn1nc(C2CCNC2)c2cccnc21 (stereo not given)	21.13
COc1ccccc1OCCC(=O)N1CCCC1Cn1cc(C)cn1 (stereo not given)	-14.11
Cc1ccc(C(=O)NCCC2CCN(C)CC2)cc1N(C)S(C)(=O)=O	36.05
O=C(NCC1(O)CCSC1)c1ccoc1 (stereo not given)	22.4
O=C1NC2(CCN(Cc3nccs3)CC2)CC1c1ccncc1 (stereo not given)	53.54
CC(C)N1[C@H](CN2CCCC2)C[C@@H]2CN(C(=O)c3ccoc3)CC[C@@H]21	50.32
COc1ccccc1CN(C)C(=O)CN1CC(n2nc(C)cc2C)C1	18.15
c1cnn(CC2CN(CCc3ccncc3)CCO2)c1 (stereo not given)	17.11
COc1ncc(-c2ccc(C(N)=O)cc2)c(OC)n1	29.41
Cn1c(=O)c2c(n3ncnc13)NC(=O)CC2c1cccc(Br)c1 (stereo not given)	-13.28
CN(Cc1noc(C2CC2)n1)C1CCN(Cc2nc(C3CC3)no2)C1 (stereo not given)	27.89
CC(CCNC(=O)NCCNc1cnccn1)c1ccccc1 (stereo not given)	-24.05
CCOC(C)C(=O)N(C)C1CCN(c2ccc(OC)cc2)CC1 (stereo not given)	73.09
CCN(CC)CCN(CC(C)C)c1cc(C(F)(F)F)nc2ncnn12	-13.12
Fc1cnc(N2CCC3(CC2)CC(OCc2cccnc2)CO3)nc1 (stereo not given)	11.18
CCCc1nc(C(=O)N[C@H]2COC[C@@H]2N2CCN(C)CC2)cs1	-0.83
Cc1cc(C[C@@H]2COC[C@@H]2NC(=O)CN2CCCC2)on1	-56.02
O=C1NCC(C(=O)Nc2ncc(Cc3cccc(F)c3)s2)N1 (stereo not given)	3.06
CC1CCc2nc(O)c(C(=O)NCCc3cccs3)cc2C1 (stereo not given)	53.61
CO[C@H]1CO[C@@]2(CCCN(S(=O)(=O)c3ccccc3)C2)C1	-1.81
CCc1c(C)nn2c(O)cc(C3CCN(C(=O)C4CC4)C3)nc12 (stereo not given)	11.53
COc1cccc(NC(=O)N(CCC(F)(F)F)C[C@H](O)CO)c1	50.6

SMILES	INHIBITION [%]
CC[C@@H](CO)NC(=O)c1cc(COc2ccc(OC)cc2Cl)[nH]n1	69.67
COc1ccc(-n2ccc(CNCc3cccc(OC)c3)n2)cc1	28.75
CNC(=O)c1nc(CN2CCOC(CCCC(C)C)C2)no1 (stereo not given)	-65.52
CCn1nc(C)cc1C(=O)N1C[C@@H]2C[C@@H](c3nnc(C)[nH]3)O[C@@H]2C1	24.23
CCOCCN1CCN(CC(=O)N2CCC2)CC1CC (stereo not given)	53.98
CCn1ncc2c1CCCC2NCc1cc(C)ccc1OC (stereo not given)	-14.16
CCCNC(=O)C1CCN(CC2(O)CCC(C)CC2)CC1 (stereo not given)	50.03
CCN(c1ccc(C(=O)N2CCC(C)CC2)cc1)S(=O)(=O)CC	9.63
CN(C)CC1(O)CCN(C(=O)c2ccc(-n3cnnc3)cc2Cl)C1 (stereo not given)	21
COCc1noc(CCNC(=O)c2ccc(C3CCCO3)s2)n1 (stereo not given)	-31.23
Cc1cc(N2CCOC(C)(C(=O)N(C)C)C2)ncn1 (stereo not given)	58.29
Cc1ccc(Oc2ncccc2C(=O)O)c(C)c1	50.61
CN(C)CCOCc1cncc2c1CCN(C(=O)c1cscn1)C2	-30.85
CCN1CCC(NC(=O)Cn2cc(C)c3ccccc32)CC1	-3.38
COc1ccccc1OC1(C(=O)O)CCN(c2nccnc2C)CC1	1.34
O=C(NCC1(O)COCCN(Cc2ccc(O)cc2)C1)c1cnccn1 (stereo not given)	30.1
CN(CCc1ccncc1)CCc1nccs1	78.24
O=C(NC[C@H]1OC[C@@H](NC2CCC(F)(F)CC2)[C@@H]1O)N1CCOCC1	11.43
Cc1nccn1CCN(C)c1nc(-c2ccc(Cl)cc2)nc2c1CNC2	19.59
CCC1c2ccccc2CCN1C(=O)c1ccnc(C(=O)OC)c1 (stereo not given)	20.34
COC(=O)C1CN(CC(=O)Nc2cc(F)ccc2F)c2ccccc21 (stereo not given)	16.95
